About 83,000 compounds went through this panel and 20% of them were active in at least one assay; those are over-represented in the sample as a whole.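 Single-dose data. Exposure time 48 hours. Values below 10 considered active.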 Calls of active or inactive are those of the source.

For this test, the system named is HL-60(TB) leukemia. Description: NCI-60 one-dose screen, 48 h (100 = growth as untreated, 0 = no growth, -100 = all killed). The conditions noted are these: 10 µM unless noted.
In the case of `COc1ccc(/C=C/C(=O)c2ccc(NC(=O)CSc3nnc(-c4cc(-c5ccccc5)nc5ccccc45)n3-c3ccccc3)cc2)cc1`, the growth is 95.9% (inactive). `Cc1oc(-c2ccccc2Cl)cc1C(=O)Nc1ccc(S(N)(=O)=O)cc1`: the growth was 102% (inactive).

`COc1cc(CNC(=O)c2ccsc2Nc2ccnc(C(F)(F)F)c2)ccc1O`: the growth was 102% (inactive). As for `CCCNCC(=O)Nc1ccc(C(=O)OC(C)(C)CC)cc1`, the growth was 89.8% (inactive). For `CCn1cnc2c1c(=O)[nH]c(=O)n2CC1CCC(CNS(=O)(=O)c2ccc(OC3CCOCC3)c(F)c2)CC1` (stereo not given), the growth was 13.2% (inactive). To `CN1CCN(Cc2ccc(NC(=O)c3cncc(C#Cc4ncc5ccccn45)c3)cc2C(F)(F)F)CC1` belongs -3.92% (active); to `CC(CC(CCC(=O)O)(c1ccccc1)c1ccccc1)N(C)C` (stereo not given), 109% (inactive); to `O=C(CCCCCCCn1cc(-c2cccnc2)nn1)Nc1ccccc1-c1ccccc1`, 45.7% (inactive). Consider `CC(CCc1ccccc1)NC(=O)c1n[nH]c(=O)c2ccccc12` (stereo not given), for which the growth is 88.3% (inactive). Consider `COc1ccc(C(C)=O)cc1N1C(=O)C2C(C1=O)C1(c3ccccc3)C(=O)C2(c2ccccc2)C(c2ccc(C)cc2)=C1c1ccc(C)cc1` (stereo not given), for which the growth was 17.1% (inactive). To `Cc1nc(-c2ccccc2)cc2c(O)c(C(=O)NN)[nH]c(=O)c12` belongs 126% (inactive); to `Cc1cc(Nc2ccc(F)cc2)nc(N2CCN(c3ccnc4cc(Cl)ccc34)CC2)n1`, 7.98% (active). To `Cc1[nH]c2ccccc2c1C1=CC(=O)C=CC1=O` belongs 12.4% (inactive); to `CC1=C2[C@@H](CC1)[C@]1(C)O[C@@](C(C)C)(C[C@H]1OC(=O)CO)[C@H]2OC(=O)C1CC1c1ccccc1` (stereo not given in full), 89.8% (inactive). As for `COc1cc(/C=N/NC(=S)NNC(=S)NC2CCCCC2)cc(OC)c1OC`, the growth is 104% (inactive). Take `C=CCOC1=CC(=O)c2ccccc2C1=O`: the growth is 41.6% (inactive). For `C=C(C)[C@@H]1CC[C@]2(C(=O)OC)CC[C@]3(C)[C@H](CC[C@@H]4[C@@](C)(CC/C(N)=N/O)[C@H](C(=C)C)CC[C@]43C)[C@@H]12`, the growth is 92.2% (inactive). Turning to `O=C(Cn1nnc2ccccc21)Nc1ccc(-c2nc3ccccc3s2)cc1`, the growth was 90.8% (inactive).

As for `CCN(CC)CCCC(C)Nc1c2ccc(Cl)cc2nc2ccc(OC)cc12` (stereo not given), the growth is 55.3% (inactive). `O=S(=O)(Nc1ccc(OC(F)F)cc1)c1ccc(-c2cnc(C3CC3)o2)cc1`: the growth is 64.7% (inactive). On to `CCCC(c1nnnn1C1CCCCC1)N1CCN(C(=O)c2ccco2)CC1` (stereo not given), for which the growth is 12.6% (inactive). For `COc1ccc2nc(NC(=O)c3cccnc3Nc3ccc(S(N)(=O)=O)cc3)sc2c1`, the growth was 54.5% (inactive). For `O=C(c1nc2ccccc2[nH]1)C1C(c2ccc(F)cc2)C2CC3CCCCC3N2[C@@]12C(=O)Nc1ccc(Cl)cc12` (stereo not given in full), the growth was 33.2% (inactive). To `C=C(C)[C@@H]1CC[C@]2(C(=O)O)CC[C@]3(C)[C@H](CC[C@@H]4[C@@]5(C)C/C(=C/c6cccc(I)c6)C(=O)C(C)(C)[C@@H]5CC[C@]43C)[C@@H]12` belongs 7.47% (active); to `CCOC(=O)CSc1nc(-c2cc(OC)ccc2OC)cc(-c2ccc(OC)cc2)c1C#N`, 98.5% (inactive); to `COc1cc2ncnc(Nc3ccc(OCc4cccc(F)c4)c(Cl)c3)c2cc1NC(=O)C1CCCC1`, 99% (inactive). As to `Cc1cc(N2CCOCC2)nc(N(CCNc2ccnc3cc(Cl)ccc23)Cc2ccco2)n1`, the growth is -65.1% (active). To `N#CSCC1CC(O)(c2ccccc2)CC(c2ccc(Cl)cc2)O1` (stereo not given) belongs -30.9% (active); to `Cn1c(=O)c2c(ncn2CC(=O)Nc2ccc(S(N)(=O)=O)cc2)n(C)c1=O`, 94.2% (inactive). On to `Fc1cc2[nH]ncc2c2c3c(c(-c4cn[nH]c4C(F)(F)F)nc12)C1CCC3C1` (stereo not given), for which the growth was 1.63% (active). To `CC1(C)OB(O)c2cc(-c3nc4ccc5[nH]ncc5c4c4c3CCCC4)ccc21` belongs 90.7% (inactive). For `O=CN1N=C(c2cccc(Nc3ccncc3)c2)CC1c1ccc2c(c1)OCO2` (stereo not given), the growth is 85.5% (inactive). Regarding `CC(=O)OCC1O[C@@H](OC(C)=O)[C@@H](NC(=O)NS(=O)(=O)c2ccccc2)C(OC(C)=O)[C@@H]1OC(C)=O` (stereo not given in full), the growth was 95.7% (inactive). As for `COc1ccc(-c2cncn2-c2ccc(-c3nc4cc(OC)c(OC)c(OC)c4s3)cc2)cc1N`, the growth is 27.8% (inactive). `CCOC(=O)C1=NN(c2ccccc2)C(=O)/C1=C\N1C(=O)/C(=C/c2cccc(O)c2)SC1=S`: the growth is 93.2% (inactive). Turning to `O=C(/C(Br)=C/c1ccccc1)c1ccccc1`, the growth is -2.59% (active). Take `CC(=O)Nc1ccc2oc(=O)ccc2c1`: the growth is 67.8% (inactive). As to `N[C@@H](CC/[N+]([O-])=N/O)C(=O)O`, the growth is 110% (inactive). `NC(N)=NN=c1c(=O)c2ccccc2c1=O`: the growth was 95.2% (inactive). Take `CC(=O)Nc1nc(C)c(C(=O)N/N=C/c2cccs2)s1`: the growth is 130% (inactive).

These data come from PubChem BioAssay (NCI).
